Data: PubChem BioAssay AID778 (Sanford-Burnham Center for Chemical Genomics, 2007)
Among all 96,000 compounds or so, about 20,000 (21%) were called active. These entries were drawn from the full list. A number with no mark means an inactive call.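 How the source made its calls: active means CYP2C19 inhibition above a set limit at 5 µM in the primary screen (cut at about 50% in these data); inactive means the rest.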

target: Cytochrome P450 2C19 (Homo sapiens) (UniProt P33261); experiment: blockers of cytochrome P450 2C19 activity – biochemical, luminescence, ADME assay, primary screen (AID 778); conditions: CYP2C19 Supersomes, luciferin-H EGE luminescence, 30 min; at 5 µM; active compounds read high;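 further: plate controls were negative control wells for no effect and 2.5 mM tranylcypromine positive control for full effect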
Sequence (P33261 whole entry, looked up): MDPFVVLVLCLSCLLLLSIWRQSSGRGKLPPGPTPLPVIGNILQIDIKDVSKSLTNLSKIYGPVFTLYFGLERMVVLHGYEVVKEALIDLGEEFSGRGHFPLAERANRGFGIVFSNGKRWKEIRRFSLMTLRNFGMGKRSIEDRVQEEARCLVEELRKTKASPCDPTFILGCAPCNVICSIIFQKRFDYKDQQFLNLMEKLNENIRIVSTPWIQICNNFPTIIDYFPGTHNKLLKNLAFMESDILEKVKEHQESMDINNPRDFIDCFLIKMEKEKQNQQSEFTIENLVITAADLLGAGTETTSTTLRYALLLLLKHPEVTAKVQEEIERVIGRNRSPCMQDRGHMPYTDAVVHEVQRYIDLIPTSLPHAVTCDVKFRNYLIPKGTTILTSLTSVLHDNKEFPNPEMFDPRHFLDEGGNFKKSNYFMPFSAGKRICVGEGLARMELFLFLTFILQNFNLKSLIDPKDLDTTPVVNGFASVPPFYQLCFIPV

Structure (SMILES)	inhibition
O=C(CCCN1C(=O)CCC1=O)Nc1ccc(Cl)c(C(F)(F)F)c1	11.2%
CCn1c(SCC(=O)Nc2nc3ccc(OC)cc3s2)nnc1-c1ccoc1C	51% (active)
CCCCOC(=O)c1ccc(N2C(=O)CC(N3CCN(C/C=C/c4ccccc4)CC3)C2=O)cc1 (stereo unspecified)	86.2% (active)
CCOc1ccc2[nH]c(=O)c(C(c3nnnn3CCOC)N3CCOCC3)cc2c1 (stereo unspecified)	11.5%
Cc1nc(C)c(C(=O)Nc2cccc(C)c2C)o1	-14.2%
CCOc1ccc(NC(=O)CCS(=O)(=O)c2ccc3c(c2)CCCN3C(=O)CC)cc1	3.3%
CCCc1nc2sc3c(c2c(=O)n1NC(=O)CCCl)CCCC3	88.5% (active)
COCCNCCOCCOc1cccc(OC)c1	10.2%
Cc1ccc(C(=O)Nc2c(C#N)c(C)c(C)n2Cc2ccccc2)cc1	23.9%
COc1ccc(CCNC(=O)CSc2nnc(CNC(=O)c3cccs3)o2)cc1OC	2.4%
C[C@@H](Nc1nc(-c2ccccc2)nc2c1oc1ccccc12)C(=O)O	1.5%
CCN1CCN(C(=O)c2cc3cc4ccc(OC)cc4nc3s2)CC1	-9.4%
c1csc(-c2nc(-c3ccncc3)no2)c1	72.2% (active)
CC(C)(C)NC(=O)Cn1nnc(-c2ccccc2Cl)n1	45%
CN1CCN(c2cc(=O)n(-c3ccc(Cl)cc3)c(=O)[nH]2)CC1	-16.7%
CCOC(=O)C1CCCN(C(=O)C2CCN(c3nnc(-n4cccc4)s3)CC2)C1 (stereo unspecified)	5.1%
COC(=O)c1ccc(NCC(=O)c2ccccc2)cc1	64.3% (active)
O=C(Nc1ccc2sc3ccccc3c(=O)c2c1)c1ccccc1Cl	14.5%
O=C(CCc1ccccc1)Nc1cccc(-c2nnc(-c3ccco3)o2)c1	18.2%
CCN(CC)CCN1C(=O)C(=O)/C(=C(/O)c2ccc(OC)c(OC)c2)C1c1ccccn1 (stereo unspecified)	-1.7%
O=C(COC(=O)c1n[nH]c2ccccc12)NCc1ccccc1	76.4% (active)
CCCc1cc(=O)[nH]c(SCc2ccc(C#N)cc2)n1	65.1% (active)
COc1ccccc1NC(=O)C1=C(C)Nc2ncnn2C1c1ccc(C)o1 (stereo unspecified)	8.6%
Cc1ccc(-n2c(N)c(C(=O)N3CCOCC3)sc2=S)c(C)c1	20.4%

Structure (SMILES)	inhibition
COC(=O)[C@@H](NC(=O)NCc1cccc(OC)c1)C(C)C	5.8%
O=C(CC1CCCCC1)Nc1c2c(nn1-c1ccc(F)cc1)CS(=O)(=O)C2	5%
CCCC(=O)N1c2ccccc2NC2=C(C(=O)CCC2)C1c1ccc(F)cc1 (stereo unspecified)	48.1%
CCc1cc(=O)oc2cc(C)cc(OC(C)C(=O)O)c12 (stereo unspecified)	-4.4%
CN(c1cccc(NC(=O)Nc2ccc(Cl)cc2)c1)S(C)(=O)=O	28.5%
COC(=O)c1ccc(NC(=O)CSc2nnc(-c3ccncc3)n2C)cc1	54.6% (active)
O=C(CCN1C(=O)c2ccccc2C1=O)Nc1cccc(F)c1	78% (active)
O=C(CC1OC(=O)c2ccccc21)NC1CCCCC1 (stereo unspecified)	-5.7%
COc1ccc(CN(C(=O)c2cccs2)c2nccs2)cc1OC	100% (active)
COc1ccc(-c2noc(-c3ccc(C)cc3)n2)cc1	6.2%
COc1ccc2c3c(c(=O)oc2c1OCC(=O)C(C)(C)C)CCCC3	15.9%
O=C(Cn1cnc2c(nnn2-c2ccccc2)c1=O)N1CCC(Cc2ccccc2)CC1	43.2%
Cc1cccc(C(=O)Nc2nnc(Cc3c[nH]c4ccccc34)s2)c1	8.7%
CC1CCN(CC(=O)c2c[nH]c3ccccc23)CC1	12.2%
Cc1cnc(NC(=O)CSc2nnc(-c3ccc(Cl)cc3Cl)n2N)s1	23.2%
COc1cccc(-c2nc3cc(C)ccc3o2)c1	42.7%
COc1ccc(/C=C(\NC(=O)c2ccc(OC)c(OC)c2)C(=O)NCCc2c[nH]c3ccccc23)cc1	35.2%
O=C(Cn1cc(/C=N/NC(=O)c2cccc(C(F)(F)F)c2)c2ccccc21)Nc1ccc(F)cc1	9.9%
Cc1ccsc1CNn1cnnc1SCc1ccccc1F	83.4% (active)
CS(=O)(=O)N(Cc1ccc(Cl)cc1)c1ccc(C(=O)NCCSCc2ccco2)cc1	-3.9%
O=C(Oc1ccccc1)c1ccc2nccnc2c1	20.3%
O=C(c1ccc(Cl)c(Cl)c1)N1CCCC1	15.1%
CCC(C(=O)Nc1ncccn1)(C(F)(F)F)C(F)(F)F	-8.1%
Cc1c(C)c2cc3c4c(oc3c(C)c2oc1=O)CCCC4	-0.1%

Structure (SMILES)	inhibition
c1n[nH]c(NCc2ccc3c(c2)OCO3)n1	-7.6%
CCCCNC(=O)CSc1nc2ccc(NC(=O)CSc3nnc(COc4ccccc4C)n3C)cc2s1	19.1%
CN(C)CCCn1c(N)c(C#N)c2nc(C#N)c(C#N)nc21	-1.9%
c1ccc(-c2nnc3n2NC(c2ccc4c(c2)OCO4)S3)cc1 (stereo unspecified)	28.9%
O=C(O)Cc1ccc(NC(=O)C2CCCCC2C(=O)O)cc1 (stereo unspecified)	2.3%
COc1ccc(C(=O)NNC(=O)c2cnccn2)cc1[N+](=O)[O-]	11.1%
O=P(O)(CP(=O)(c1ccccc1)c1ccccc1)c1ccccc1O	22.6%
COc1cccc(NC(=O)Cc2ccc(C)cc2)c1	57.1% (active)
COC(=O)c1cc(C(=O)OC)cc(N2C(=O)CC(N3CCN(c4ccccc4)CC3)C2=O)c1 (stereo unspecified)	12.1%
CCS(=O)(=O)c1ccc2oc(SCC(=O)N3c4ccccc4CC3C)nc2c1 (stereo unspecified)	-8.1%
Nc1c(-c2ccc(F)cc2)cnc2ncnn12	-14%
Cc1ccccc1CN1CCN(C(=O)c2cccc(F)c2)CC1	98.4% (active)
Nn1c(Cc2cccc3ccccc23)nnc1SCC(=O)N1CC(=O)Nc2ccccc21	-8.7%
Cc1cc(Cl)ccc1N1C(=O)CC(SCCC(=O)O)C1=O (stereo unspecified)	7.1%
COc1ccc(-c2cc(C(=O)NC(C(=O)O)C(C)C)c(C)o2)cc1OC (stereo unspecified)	6.4%
COc1ccc(C2C(C#N)=C(N)Oc3cc(N)ccc32)cc1OC (stereo unspecified)	74.9% (active)
O=C(/C=C/Sc1ncn[nH]1)c1ccc(Cl)cc1	38.2%
COC(=O)c1ccc(CSc2nc3cc(Cl)ccc3o2)cc1	-5.7%
CC(Sc1sc(=S)sc1SC(C)C(=O)O)C(=O)O (stereo unspecified)	-1.4%
CSc1nnc2c(n1)OC(c1ccsc1)N(C(C)=O)c1ccccc1-2 (stereo unspecified)	5.9%
Cc1nnc(SCC(=O)N(C(C)C)C(C)C)nc1C	22.9%
O=c1cc(CSc2ccccn2)nc(N2CCN(c3ccccc3)CC2)[nH]1	-0.6%
O=C(COc1ccccc1Cl)Nn1cnnc1	41.3%
Cc1csc(NC(=O)CN2CCCCCC2)n1	22.8%

Structure (SMILES)	inhibition
Cc1c(Cl)c([N+](=O)[O-])nn1Cc1ccc(C(=O)N/N=C\c2cc(Cl)ccc2O)o1	31.1%
O=C(Nc1nnc(C2CC2)s1)c1ccccn1	20.4%
Cc1nc2nc(CSc3nc4ccccc4s3)cc(=O)n2[nH]1	-9.6%
O=C(CNC(=O)c1cc2c(s1)CCC2)Nc1ccccc1Br	7%
CSc1ccc(-c2c(C#N)c(N)nc3c2c(C)nn3-c2ccccc2)cc1	4.1%
COc1cccc(NC(=O)C2CCCN2C(=O)OCc2ccccc2)c1 (stereo unspecified)	33.1%
O=C(Nc1cnn(Cc2ccc(Cl)cc2)c1)C1CCCC1	84.8% (active)
Cc1ccc(NC(=S)NC(NC(=O)Cc2cccc3ccccc23)C(Cl)(Cl)Cl)cc1 (stereo unspecified)	49.5%
Cc1ccc(-c2nnc(SC(C)C#N)n2N)cc1 (stereo unspecified)	9%
Cc1ccc(C)c(NC(=O)C2CC(=O)N(C(C)C)C2)c1 (stereo unspecified)	-10.6%
CCOC(=O)c1ccc2c(c1)nc(SCC(=O)NC(C)C)n2CC	85.7% (active)
COc1ccc(C(=O)Nc2nc(-c3ccc(OC)cc3)c(-c3ccc([N+](=O)[O-])cc3)s2)cc1	6.9%
COc1ccc(NC(=O)Cn2c(=O)n(Cc3ccco3)c(=O)c3ccccc32)cc1	15.9%
CC(C)c1ccc(OCC(O)Cn2cnc3ccccc32)cc1 (stereo unspecified)	7.2%
CC(=O)N1CCN(C(=O)c2cccc(S(=O)(=O)Nc3ccc(C)cc3)c2)CC1	11.6%
CN(c1ccc(C(=O)NCc2ccccn2)cc1)S(C)(=O)=O	14.5%
O=C(NCc1ccc(Cl)cc1)c1cc2c(nc3sccn32)s1	14.8%
O=C(CCc1ccc(S(=O)(=O)N2CCOCC2)cc1)Nc1ccc2ccccc2c1	62.6% (active)
CCOC(=O)C1=C(CC)Nc2ccccc2N=C1NC(=O)c1cccc(S(=O)(=O)N2CCCC2)c1	54.2% (active)
Cc1nn(C)c(Oc2ccccc2)c1CCNS(=O)(=O)c1ccc(F)cc1	96.7% (active)
COC(=O)C1C(=O)NCC1c1ccc(OC)cc1 (stereo unspecified)	13.7%
COc1ccc(C2C(C#N)=C(/N=C/N3CCOCC3)OC3=C2C(=O)CC(C)(C)C3)cc1OC (stereo unspecified)	21%
O=C(c1ccco1)N1CCN=C1SCc1cccc(Cl)c1	20.6%
CCOC(=O)c1sc(NC(=O)CSc2ncccn2)c(C#N)c1C	6.5%
